This is an account of results in PubChem BioAssay (NCATS).

“And” between values parts separate entries of the source, which are not always exact repeats. Equal values may be shown once. Results filed as inconclusive are left out. Where a structure was tested more than once in an assay, its records may differ in their call. The source made the active and inactive calls. Calls come from the whole dose curve; as a rule, active = well fitted curve in the direction sought with a large enough effect; inconclusive = small, poorly fitted or top-dose-only effect, or another doubt; inactive = no such curve, though single readings can be large; an effect the other way counts as inactive or inconclusive.

The subject of one assay is MKL-1. Put plainly: qHTS assay to identify novel small-molecules to repurpose for Merkel cell carcinoma treatment (AID 1296009). Note: nearly all actives have a fitted effect of over 60% in size. The following applies: MCC and control cell lines, CellTiter-Glo viability, 72 h; series mostly up to 46 µM. Summed up: (§1)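 qHTS format: cells treated with library compounds in DMSO across 8 (NPC) or 11 (MIPE) concentrations. Readout after 72 hr at 37 degree celsius was CellTiter-Glo luminescence.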
For orientation: Quantitative high-throughput screening tests each substance at several concentrations.

The next assay relates to WaGa. The description is as above. To be noted: MCC and control cell lines, CellTiter-Glo viability, 72 h; series mostly up to 46 µM. In short, it runs like this: as §1
(In general: In ATP-based viability assays light output follows the ATP content of the culture.)

A further assay concerns C33A. Put plainly: Primary qHTS to identify gynecologic anti-cancer compounds using libraries of approved drugs and bioactive compounds (AID 1345084). Note: nearly all actives have a fitted effect of over 55% in size. To be noted: Gynecologic cancer cell panel viability, ATPlite luminescence, 48 h; series mostly up to 57.5 µM. In short, it runs like this:
(§2)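 Cells, 1,000 per well, plated 16 h, then exposed 48 h at 37 C to compounds. Viability by ATPlite luminescence after 15 min at room temperature.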

For a further assay, the system named is Es-2. The description is as above. The following applies: Gynecologic cancer cell panel viability, ATPlite luminescence, 48 h; series mostly up to 57.5 µM. In short, it runs like this:
as §2

The test system of a further assay is HeLa. The description is as above. To be noted: Gynecologic cancer cell panel viability, ATPlite luminescence, 48 h; series mostly up to 57.5 µM. In short, it runs like this: as §2
The test system of a further assay is Hek293T. The assay is described as above. To be noted: Gynecologic cancer cell panel viability, ATPlite luminescence, 48 h, control line for the selectivity index; series mostly up to 57.5 µM. In short, it runs like this:
as §2

In the next assay the test system is JEG-3. The description is as above. To be noted: Gynecologic cancer cell panel viability, ATPlite luminescence, 48 h; series mostly up to 57.5 µM. In short, it runs like this:
as §2

Another assay deals with Tov-21-G. The description is as above. To be noted: Gynecologic cancer cell panel viability, ATPlite luminescence, 48 h; series mostly up to 57.5 µM. In short, it runs like this:
as §2

Another assay concerns UISO. Put plainly: qHTS assay to identify novel small-molecules to repurpose for Merkel cell carcinoma treatment (AID 1296009). Note: nearly all actives have a fitted effect of over 60% in size. The following applies: MCC and control cell lines, CellTiter-Glo viability, 72 h; series mostly up to 46 µM. In short, it runs like this:
as §1

The next assay deals with CAOV3. Put plainly: Primary qHTS to identify gynecologic anti-cancer compounds using libraries of approved drugs and bioactive compounds (AID 1345084). Note: nearly all actives have a fitted effect of over 55% in size. To be noted: Gynecologic cancer cell panel viability, ATPlite luminescence, 48 h; series mostly up to 57.5 µM. In short, it runs like this: as §2
Another assay concerns CASKI. The assay is described as above. The following applies: Gynecologic cancer cell panel viability, ATPlite luminescence, 48 h; series mostly up to 57.5 µM. In short, it runs like this:
as §2

The test system of a further assay is OV90. The description is as above. To be noted: Gynecologic cancer cell panel viability, ATPlite luminescence, 48 h; series mostly up to 57.5 µM. Summed up: as §2
Another assay relates to PA-1. Described as above. To be noted: Gynecologic cancer cell panel viability, ATPlite luminescence, 48 h; series mostly up to 57.5 µM. Summed up:
as §2

The next assay concerns Tov112D. Described as above. To be noted: Gynecologic cancer cell panel viability, ATPlite luminescence, 48 h; series mostly up to 57.5 µM. Summed up:
as §2

Another assay relates to MKL-2. Put plainly: qHTS assay to identify novel small-molecules to repurpose for Merkel cell carcinoma treatment (AID 1296009). Note: nearly all actives have a fitted effect of over 60% in size. The following applies: MCC and control cell lines, CellTiter-Glo viability, 72 h; series mostly up to 46 µM. Summed up: as §1
Assay [1] is described as follows: Drug repurposing screens with cells derived from glioblastoma tumor samples (AID 1345199). Note: nearly all actives have a fitted effect of over 40% in size. The following applies: GBM patient neurospheres viability, ATP luminescence, 48 h. Summed up:
(§3)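 Four patient lines of CD133+ GBM neurospheres were screened at several concentrations; hits were retested in those lines plus three slower-growing GBM lines, using 48-hour treatment and ATP-based viability.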

A further assay deals with astro. The description is as above. To be noted: viability, ATP luminescence, 48 h; series mostly up to 45.9 µM. Summed up: as §3
A further assay has as its system SKOV3. In words: Primary qHTS to identify gynecologic anti-cancer compounds using libraries of approved drugs and bioactive compounds (AID 1345084). Note: nearly all actives have a fitted effect of over 55% in size. To be noted: Gynecologic cancer cell panel viability, ATPlite luminescence, 48 h; series mostly up to 57.5 µM. Summed up: as §2
The subject of the next assay is NIH3T3. In words: qHTS assay to identify novel small-molecules to repurpose for Merkel cell carcinoma treatment (AID 1296009). Note: nearly all actives have a fitted effect of over 60% in size. To be noted: MCC and control cell lines, CellTiter-Glo viability, 72 h; at 44.8 µM (top of the series) unless noted. Summed up: as §1
The mark [2] stands for this setting: at 45.9 µM (top of the series), tumour line B.
Setting [3] is: at 45.9 µM (top of the series), tumour line D.
Setting [4] is: at 46 µM (top of the series), tumour line A.
[5] abbreviates: at 46.1 µM (top of the series), tumour line C.
% is set by controls: 0 for no effect and ±100 for the full control effect; potency is the fitted concentration of half-maximal effect.

On to `CC(C)C[C@H](NC(=O)[C@@H](O)[C@H](N)Cc1ccccc1)C(=O)O`, for which the Potency entry in the assay on MKL-1 and with WaGa was “inactive” in each case.
For `Cc1cc(Nc2nc(N[C@@H](C)c3ncc(F)cn3)ncc2Cl)n[nH]1`, the Potency result in the assay with C33A, in the assay with Es-2, with Hek293T and in the assay with JEG-3 was “inactive” each time. For the same compound, the Potency in the assay with HeLa was 4.47 µM (active); in the assay on Tov-21-G, 14.1 µM (active).
Consider `O=C(c1cc(Cc2n[nH]c(=O)c3ccccc23)ccc1F)N1CCN(C(=O)C2CC2)CC1`, for which the Potency entry in the assay on MKL-1, in the assay on C33A, in the assay with CAOV3, in the assay with CASKI, in the assay with Es-2 and with HeLa was “inactive” in each case. Further, the Potency result in the assay with Hek293T, with JEG-3, in the assay with OV90, with PA-1, in the assay on Tov-21-G and in the assay on Tov112D was “inactive” each time. The Potency with UISO is 16.6 µM (active).
As for `NCCc1ccc(O)c(O)c1`, the Potency entry is “inactive and 23.7 µM (active)” in the assay on MKL-1; 18.7 µM (active) and inactive in the assay with MKL-2; “inactive and 18.8 µM (active)” in the assay on UISO; 11.9 µM (active) in the assay with WaGa. For the same compound, the Potency entry with C33A, in the assay on CAOV3, in the assay on CASKI, in the assay on Es-2, in the assay on HeLa and in the assay with Hek293T was “inactive” each time. The Potency result with JEG-3, in the assay on OV90, with PA-1, in the assay on Tov-21-G, in the assay with Tov112D and with astro was “inactive” each time. Further, the activity, negative = cell killing was -2.97% (inactive) in [1] (setting [2]), 1.17% (inactive) in [1] (setting [3]), -12.4% (inactive) in assay [1] (setting [4]) and 13.2% (inactive) in [1] (setting [5]).
On to `Cc1cccc(-c2[nH]c(C(C)(C)C)nc2-c2ccc3nccnc3c2)n1`, for which the Potency is 2.64 µM (active) in the assay with MKL-1, 2.96 µM (active) in the assay on UISO and 2.64 µM (active) in the assay with WaGa.
Consider `Cc1cc([C@@H](C)Nc2ccccc2C(=O)O)c2nc(N3CCOCC3)cc(=O)n2c1`, for which the Potency result with MKL-1 was “inactive”. In addition, in the assay with UISO, the Potency was 34 µM (active).
As to `NCCCC(N)(C(=O)O)C(F)F` (configuration not stated), the Potency result with MKL-1, in the assay on MKL-2, with UISO, with WaGa, with C33A and in the assay with CAOV3 was “inactive” each time. The Potency result in the assay on CASKI, in the assay on Es-2, in the assay on HeLa, in the assay with Hek293T, with JEG-3 and in the assay on OV90 was “inactive” throughout. Further, the Potency result with PA-1, in the assay with SKOV3, in the assay on Tov-21-G, with Tov112D and in the assay on astro was “inactive” each time. Besides, the activity, negative = cell killing was -9.02% (inactive) in assay [1] (setting [2]), 7.69% (inactive) in assay [1] (setting [3]), -29.6% (inactive) in assay [1] (setting [4]) and -4.46% (inactive) in assay [1] (setting [5]).
With `Clc1ccc(Nc2nnc(Cc3ccncc3)c3ccccc23)cc1`, the Potency entry was “inactive and 13.3 µM (active)” in the assay with MKL-2; 12.6 µM (active) and 7.08 µM (active) in assay [1] (tumour line A). Also, the Potency entry in the assay on UISO, with C33A, in the assay on CAOV3, with CASKI, in the assay with Es-2 and in the assay on HeLa was “inactive” throughout. For the same compound, the Potency result in the assay with Hek293T, with JEG-3, in the assay on OV90, with PA-1, in the assay on SKOV3 and in the assay on Tov-21-G was “inactive” each time. In the assay with Tov112D, the Potency result was “inactive”. Further, the activity, negative = cell killing in assay [1] (setting [2]) was -12.8% (inactive) and 0.35% (inactive); in assay [1] (setting [5]), -11.6% (inactive) and 1.14% (inactive).
With `Nc1nccc(-c2ccc3noc(-c4ccc(Cl)cc4)c3c2)n1`, the Potency entry with MKL-1, with MKL-2 and with WaGa was “inactive” throughout.
As to `Nc1nc2[nH]cc(CCc3ccc(C(=O)N[C@@H](CCC(=O)O)C(=O)O)cc3)c2c(=O)[nH]1`, the Potency result in the assay with MKL-1, in the assay with MKL-2 and in the assay on astro was “inactive” each time. Moreover, the Potency is 2.35 µM (active) with WaGa and 251 nM (active) in [1] (tumour line A). Further, the activity, negative = cell killing was -23.6% (inactive) in assay [1] (setting [2]) and -14.3% (inactive) in assay [1] (setting [3]).
For `NC[C@H](O)c1ccc(O)c(O)c1`, the Potency result in the assay with C33A, with CAOV3, in the assay on CASKI, in the assay on Es-2, in the assay on HeLa and in the assay on Hek293T was “inactive” each time. Moreover, the Potency entry in the assay on JEG-3, in the assay on OV90, in the assay with PA-1, with SKOV3, in the assay on Tov-21-G and in the assay on Tov112D was “inactive” throughout. Besides, the Potency result in the assay on astro is “inactive”. Besides, the activity, negative = cell killing in [1] (setting [2]) is -10.5% (inactive); in assay [1] (setting [3]) it was -7.44% (inactive); in [1] (setting [4]), -26.2% (inactive); in [1] (setting [5]) it was -17.3% (inactive).
For `OCCC#Cc1nc(-c2ccc(F)cc2)c(-c2ccncc2)n1CCCc1ccccc1`, the Potency entry with MKL-1 and in the assay on UISO was “inactive” each time. Besides, the compound was classed as inactive in the assay with NIH3T3.
`Cc1oncc1C(=O)Nc1ccc(C(F)(F)F)cc1`: the Potency in the assay with CAOV3 is 12.6 µM (active); in the assay with CASKI it was 31.6 µM (active); in the assay on Es-2 it was 28.2 µM (active); with HeLa, 25.1 µM (active); in the assay on Hek293T, 14.1 µM (active); in the assay with JEG-3, 25.1 µM (active). Besides, the Potency in the assay on OV90 is 17.8 µM (active); with PA-1, 11.2 µM (active); with SKOV3, 25.1 µM (active); in the assay on Tov-21-G, 25.1 µM (active); in the assay with Tov112D, 20 µM (active); in the assay with astro it was 10 µM (active).
As to `OCCn1cc(-c2cnc3nnn(Cc4ccc5ncccc5c4)c3n2)cn1`, the Potency result with MKL-1, in the assay with MKL-2, in the assay with UISO, in the assay with WaGa, in the assay on C33A and in the assay with CAOV3 was “inactive” in each case. For the same compound, the Potency entry with CASKI, in the assay on Es-2, with HeLa, in the assay with Hek293T, in the assay on JEG-3 and with OV90 was “inactive” throughout. In addition, the Potency entry in the assay with PA-1, with SKOV3, in the assay on Tov-21-G and with Tov112D was “inactive” throughout.
